“And” between values parts separate entries of the source, which are not always exact repeats. Equal values may be shown once. Inconclusive results are not listed. The source made the active and inactive calls. The call rests on the fitted dose curve; in most records, active means well fitted curve in the direction sought with a large enough effect; inconclusive means small, poorly fitted or top-dose-only effect, or another doubt; inactive means no such curve, though single readings can be large; an effect the other way counts as inactive or inconclusive.

In PubChem BioAssay (NCATS) one finds Potency, outcome and viability (% of DMSO) data, which are given here for 19 compounds.

Test [1] addresses Glutathione peroxidase 1 (Homo sapiens) (UniProt P07203). As to the kind of experiment: Primary qHTS Assay for Inhibitors of Recombinant Selenoprotein Glutathione Peroxidase 1 (GPX1) (AID 1845191). Further: nearly all actives have a fitted effect of over 65% in size. The gist of the method: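 GR-coupled readout: NADPH consumption tracked by fluorescence, ex 340/em 450 nm, at t=0 and after 15 min at RT. Final mix 10 nM GPX1, 1 mM GSH, 0.5 mM CHP, 0.5 mM NADPH, 100 nM GR, 0.01% BSA, following 30 min enzyme–compound preincubation.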
A general note: In qHTS, concentration-response curves come from the screen itself.

For test [2], the target named is Phospholipid hydroperoxide glutathione peroxidase GPX4 (Homo sapiens) (UniProt P36969). As to the kind of experiment: Primary qHTS Assay for Inhibitors of Recombinant Selenoprotein Glutathione Peroxidase 4 (GPX4) (AID 1845192). Further: nearly all actives have a fitted effect of over 65% in size. Further: potency means the concentration at half of the fitted maximal effect. The method, boiled down: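 Steps: GPX4 plus compound, 30 min RT; add GR/GSH/NADPH master mix; start with cumene hydroperoxide; read 340/450 nm fluorescence at 0 and 15 min. Finals were 200 nM GPX4, 1 mM GSH, 0.5 mM CHP, 0.5 mM NADPH, 100 nM GR.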

A short description of test [3]: Quantitative High-Throughput drug screen in 47 multiple myeloma cell lines against the NCATS MIPE library collection: FR4_PLB cell viability assay (AID 1918924; further: nearly all actives have a fitted effect of over 35% in size; further: potency means the concentration at half of the fitted maximal effect). The gist of the method:
(§1)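 We plated 500 myeloma cells per well, pinned in MIPE 4.0 compounds, and incubated for 48 hours at 37C. ATP was then quantified with CellTiter-Glo, with DMSO and media-only wells defining 100% and 0%.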

The nature of test [4]: Quantitative High-Throughput drug screen in 47 multiple myeloma cell lines against the NCATS MIPE library collection: EJM_DSMZ cell viability assay (AID 1918926; further: nearly all actives have a fitted effect of over 30% in size; further: potency means the concentration at half of the fitted maximal effect). The method, boiled down: (§2)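 Steps: seed 500 cells per well; pin-transfer MIPE 4.0 library; incubate 48 h at 37C, 5% CO2, humidified; add CellTiter-Glo, 5 min room temperature; read luminescence.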
Test [5] is described as follows: Quantitative High-Throughput drug screen in 47 multiple myeloma cell lines against the NCATS MIPE library collection: ARP1_JJKsccF8 cell viability assay (AID 1918928; further: nearly all actives have a fitted effect of over 40% in size; further: potency means the concentration at half of the fitted maximal effect). The gist of the method:
(§3)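 500 cells/well; MIPE 4.0 library pinned in; 48 h, 37 °C, 5% CO2; CellTiter-Glo ATP luminescence. Controls: DMSO = 100% viability, medium only = 0%.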

The nature of test [6]: Quantitative High-Throughput drug screen in 47 multiple myeloma cell lines against the NCATS MIPE library collection: ARD_JJKsccE7 cell viability assay (AID 1918929; further: potency means the concentration at half of the fitted maximal effect). The gist of the method: as §2
Test [7] is described as follows: Quantitative High-Throughput drug screen in 47 multiple myeloma cell lines against the NCATS MIPE library collection: Karpas620_DSMZ cell viability assay (AID 1918959). Further: nearly all actives have a fitted effect of over 30% in size. Further: potency means the concentration at half of the fitted maximal effect. The gist of the method:
as §1

The nature of test [8]: Quantitative High-Throughput drug screen in 47 multiple myeloma cell lines against the NCATS MIPE library collection: KHM11_PLB cell viability assay (AID 1918962). Further: nearly all actives have a fitted effect of over 35% in size. Further: potency means the concentration at half of the fitted maximal effect. The gist of the method:
as §1

Test [9] is described as follows: Quantitative High-Throughput drug screen in 47 multiple myeloma cell lines against the NCATS MIPE library collection: JIM3_ECACC cell viability assay (AID 1918963; further: nearly all actives have a fitted effect of over 35% in size; further: potency means the concentration at half of the fitted maximal effect). The gist of the method: as §1
Test [10] is described as follows: Quantitative High-Throughput drug screen in 47 multiple myeloma cell lines against the NCATS MIPE library collection: AMO1_DSMZ cell viability assay (AID 1918927; further: nearly all actives have a fitted effect of over 30% in size; further: potency means the concentration at half of the fitted maximal effect). The gist of the method:
as §2

Test [11] is described as follows: Quantitative High-Throughput drug screen in 47 multiple myeloma cell lines against the NCATS MIPE library collection: KMM1_JCRB cell viability assay (AID 1918960). Further: nearly all actives have a fitted effect of over 30% in size. Further: potency means the concentration at half of the fitted maximal effect. The gist of the method: as §3
Test [12] in a line: Primary fluorescence-based thiol-reactive (MSTI) qHTS assay for identification of artifact compounds. (AID 1845221).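 Further: thiol-reactive compounds lower the probe fluorescence signal; nearly all actives have a fitted effect of over 65% in size.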 The gist of the method:
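qHTS titration of compound; 4 uM MSTI, PBS pH 7.4, 2% DMSO; 1 h RT, dark; fluorescence 525/598 nm; normalized to Acetyl-MSTI and MSTI; 4-parameter Hill fit.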

Test [13] has as its system Nanoluciferase (engineered Oplophorus gracilirostris luciferase). As to the kind of experiment: Primary Nanoluciferase (NLuc) qHTS assay for identification of artifact compounds. (AID 1845222).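 Further: NLuc secreted into diluted conditioned medium of S16 cells; 0% = DMSO and -100% = no enzyme.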 The method, boiled down:
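qHTS format, against NLuc in S16 cell-conditioned medium. Nano-Glo substrate 1:100 was added after 15 min at room temperature. Luminescence was taken after a further 5 min.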

Test [14] can be described thus: Primary redox qHTS assay for identification of artifact compounds. (AID 1845223). The method, boiled down: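 Redox-cycling detection via DTT (250 uM final) oxidation coupled to Amplex Red (25 uM)/HRP (250 mU/mL) in HBSS. 15 min preincubation plus 30 min after DTT, room temperature. Ex/Em 525/598 nm; 4-parameter Hill fit against DMSO and 10 uM DA3003.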
A short description of test [15]: Quantitative High-Throughput drug screen in 47 multiple myeloma cell lines against the NCATS MIPE library collection: Delta47_JCRB cell viability assay (AID 1918925; further: nearly all actives have a fitted effect of over 45% in size; further: potency means the concentration at half of the fitted maximal effect). The gist of the method: as §2
Test [16] in a line: Quantitative High-Throughput drug screen in 47 multiple myeloma cell lines against the NCATS MIPE library collection: Karpas417_ECACC cell viability assay (AID 1918961). Further: potency means the concentration at half of the fitted maximal effect. The following applies: Karpas417 myeloma viability, CellTiter-Glo ATP luminescence, 48 h; viability (% of DMSO): at 45.8 µM (top of the series) unless noted. The method, boiled down:
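Viability readout: CellTiter-Glo luminescence following 5 min room-temperature incubation with reagent. Prior exposure: 48 h, 37C, humidified 5% CO2, 500 cells per well.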
A general note: In ATP-based viability assays light output follows the ATP content of the culture.

Glutathione peroxidase 1 (Homo sapiens), sequence (P07203 whole entry, looked up): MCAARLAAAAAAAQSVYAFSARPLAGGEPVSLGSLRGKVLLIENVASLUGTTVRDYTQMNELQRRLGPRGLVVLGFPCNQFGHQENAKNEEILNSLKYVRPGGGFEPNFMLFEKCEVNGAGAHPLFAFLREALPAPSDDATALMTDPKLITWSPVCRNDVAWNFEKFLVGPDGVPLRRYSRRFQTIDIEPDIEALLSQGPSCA
Phospholipid hydroperoxide glutathione peroxidase GPX4 (Homo sapiens), sequence (P36969 whole entry, looked up): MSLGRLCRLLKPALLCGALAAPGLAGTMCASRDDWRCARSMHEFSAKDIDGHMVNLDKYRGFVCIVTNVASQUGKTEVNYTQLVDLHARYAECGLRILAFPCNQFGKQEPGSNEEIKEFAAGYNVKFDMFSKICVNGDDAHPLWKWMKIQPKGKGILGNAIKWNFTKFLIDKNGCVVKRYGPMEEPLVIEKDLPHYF

As to `C[C@]1(c2nc3c(C(N)=O)cccc3[nH]2)CCCN1`, the Potency entry in test [1], in test [2], in test [3], in [4], in test [5] and in test [6] was “inactive” in each case. Besides, the Potency entry in [7] was “inactive”. Moreover, the Potency in [8] is 18.7 µM (active).

Turning to `CNC(=O)c1ccc(N2C(=S)N(c3ccc(C#N)c(C(F)(F)F)c3)C(=O)C2(C)C)cc1F`, the Potency result in test [1], in test [2], in test [3], in test [4], in test [8] and in test [9] was “inactive” each time.

With `NC(=O)C1CCCc2c1[nH]c1ccc(Cl)cc21` (configuration not stated), the Potency entry in test [1], in test [2], in test [3], in [4] and in test [9] was “inactive” each time. The Potency was 14.8 µM (active) in [10], 18.7 µM (active) in test [7] and 14.8 µM (active) in test [8].

Turning to `c1ccc(-c2nn3c(c2-c2ccnc4cc(OCCN5CCOCC5)ccc24)CCC3)nc1`, the Potency result in test [1], in test [2], in test [4], in [6], in test [7] and in test [11] was “inactive” each time. Also, the Potency result in test [9] was “inactive”.

For the compound `Nc1cccc(S(=O)(=O)N2CCCN(S(=O)(=O)c3ccc4c(c3)OCCO4)CC2)c1`, the Potency entry in test [1], in test [2], in test [3], in test [6], in test [7] and in test [11] was “inactive” in each case. The Potency in [10] is 4.18 µM (active).

Take `OCCn1cc(-c2cnc3nnn(Cc4ccc5ncccc5c4)c3n2)cn1`: in test [2], the Potency is 14.3 µM (active). The Potency result in test [12], in test [3], in test [15], in test [10], in [5] and in test [6] was “inactive” in each case. Further, the Potency entry in [7] and in [9] was “inactive” throughout. Moreover, the compound was called inactive in test [13] and in [14].

As for `Cc1cccc(-c2nn(C(=S)Nc3ccccc3)cc2-c2ccnc3ccccc23)n1`, the Potency result in test [1], in test [3], in test [10], in test [5] and in test [7] was “inactive” each time. The Potency in test [9] was 13.2 µM (active).

For the compound `Oc1cccc(-c2nc(N3CCOCC3)c3oc4ncccc4c3n2)c1`, in test [1], the Potency entry was “inactive”. Besides, the Potency in [3] is 0.0762 µM (active); in test [4] it was 6.79 µM (active); in test [10], 0.171 µM (active); in [7] it was 0.0959 µM (active); in test [11] it was 0.0136 µM (active); in [9], 0.0762 µM (active). In test [16], the viability (% of DMSO) is 2.23% [at 92.2 µM] (active).

Take `Cc1csc(NC(=O)c2sc3nc4c(c(C(F)(F)F)c3c2N)CCC4)n1`: the Potency result in test [2], in test [12], in [3], in test [15], in [10] and in [6] was “inactive” throughout. Also, the Potency result in [7], in test [11], in [8] and in test [9] was “inactive” throughout. In addition, the result in test [13] and in test [14] was inactive.

With `O=C(C1CC1)N1CC[C@@H](Cn2c(-c3ccc(-c4ccc5occc5c4)cc3)nc3cnccc32)C1`, the Potency was 22.7 µM (active) in test [2] and 16.6 µM (active) in test [9]. For the same compound, the Potency entry in test [8] was “inactive”.

As to `CC(C=CC1=C(C)CCCC1(C)C)=CC=CC(C)=CC(=O)O`, the Potency is 11.8 µM (active) and 4.18 µM (active) in test [15]; 23.5 µM (active) in [6]; 5.9 µM (active) in [8]; 20.9 µM (active) and 4.69 µM (active) in [9].

Consider `CCC(C)n1ncn(-c2ccc(N3CCN(c4ccc(OC[C@H]5CO[C@](Cn6cncn6)(c6ccc(Cl)cc6Cl)O5)cc4)CC3)cc2)c1=O` (some centres not stated), for which the Potency entry in test [2], in [15], in test [7], in test [8] and in test [9] was “inactive” each time. Further, the result in [13] and in test [14] was inactive.

Consider `CCOC(=O)N[C@@H]1CC[C@@H]2[C@@H](C1)C[C@H]1C(=O)O[C@H](C)[C@H]1[C@@H]2C=Cc1ccc(-c2cccc(F)c2)cn1`, for which the Potency in test [10] and in test [6] was 18.7 µM (active) each time.

For `S=C(NCc1ccc2c(c1)OCO2)N1CCN(c2ncnc3c2oc2ccccc23)CC1`, in [1], the Potency entry is “inactive”. Also, the result in test [13] and in test [14] was inactive. In addition, the Potency in test [3] is 27 µM (active); in test [15], 1.08 µM (active); in [10] it was 2.7 µM (active); in test [5], 3.03 µM (active); in test [6] it was 0.855 µM (active); in test [7], 2.41 µM (active). The Potency in test [11] was 1.36 µM (active); in [16], 4.29 µM (active); in test [8] it was 0.855 µM (active); in test [9], 5.4 µM (active).

With `O=S(=O)(N=Cc1c(O)ccc2ccccc12)c1cccs1`, the Potency result in test [4] is “inactive”. Besides, the Potency in [9] is 3.32 µM (active).

On to `O=C1[C@H](Cc2ccc(O)cc2)N2C(=O)CCN(C(=O)NCc3ccccc3)[C@H]2CN1Cc1cccc2ccccc12`, for which the Potency entry in test [1], in test [2], in [7], in test [11] and in test [16] was “inactive” throughout. The Potency in test [5] was 4.18 µM (active); in test [8], 2.96 µM (active).

Turning to `CCC(=O)N[C@H]1CC[C@H](C(=O)N(C)c2ccc(-c3nc4ccccc4o3)cc2)C1`, the Potency result in [1] and in test [2] was “inactive” in each case. For the same compound, the Potency in [10] was 11.8 µM (active); in [6] it was 11.8 µM (active); in [9], 8.33 µM (active).

In the case of `Cc1cc(C=c2sc3nc4ccccc4n3c2=O)c(C)n1-c1ccccc1`, the Potency in [4] is 6.62 µM (active); in [8] it was 0.833 µM (active). The Potency result in [10], in [6], in test [7] and in test [9] was “inactive” each time.

Consider `COc1ccc(-c2c(-c3ccc(O)cc3O)n[nH]c2C)cc1`, for which the Potency entry in [1] and in test [8] was “inactive” in each case. Moreover, the Potency in [10] and in [7] was 42.9 µM (active) throughout. In addition, the viability (% of DMSO) in test [16] was 34.5% [at 92.2 µM] (active).
